Results from PubChem BioAssay AID463082 (The Scripps Research Institute Molecular Screening Center, 2010).
Among all 330,000 compounds or so, about 4,900 (1.5%) were called active. Many of the other results were omitted from the sample, so actives are more common in it than they were. Unmarked numbers belong to inactive results.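 The calls were made as follows: active = inhibition above the mean inhibition across the screen plus 3 SD (cut at about 25% in these data); inactive = the rest.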

These molecules were tested against Platelet-activating factor acetylhydrolase (Homo sapiens) (UniProt Q13093) (assay: inhibition of plasma PAF acetylhydrolase – biochemical, fluorescence polarization, human, primary screen (AID 463082;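 also: inhibitors block binding of the rhodamine activity-based probe so polarization drops; 0% = enzyme with DMSO and 100% = wells lacking pPAFAH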)). Details: recombinant pPAFAH, FP-rhodamine probe fluorescence polarization; at 3.39 µM; hits give high values.
Chain of Platelet-activating factor acetylhydrolase (Homo sapiens) (Q13093 whole entry, looked up): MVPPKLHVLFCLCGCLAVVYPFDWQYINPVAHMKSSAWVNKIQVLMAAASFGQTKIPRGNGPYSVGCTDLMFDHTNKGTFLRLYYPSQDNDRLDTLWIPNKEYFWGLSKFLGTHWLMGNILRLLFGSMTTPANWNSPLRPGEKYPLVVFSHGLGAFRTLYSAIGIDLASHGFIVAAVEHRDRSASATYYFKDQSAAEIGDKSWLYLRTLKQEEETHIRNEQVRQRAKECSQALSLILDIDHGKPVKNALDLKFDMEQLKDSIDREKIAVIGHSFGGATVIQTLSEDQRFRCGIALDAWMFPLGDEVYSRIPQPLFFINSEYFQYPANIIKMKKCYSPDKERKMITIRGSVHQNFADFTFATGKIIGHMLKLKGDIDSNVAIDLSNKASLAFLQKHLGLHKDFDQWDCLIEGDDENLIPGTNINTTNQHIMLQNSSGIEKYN

`CCCCCCCC(=O)OC(CN1CCCCCC1)CN1CCCC1=O` (centres undefined) was tested. Which inhibition did it give?
Its inhibition is -5.64%.

`Cc1cc(C)c(C2C3=C(Nc4c2c(C)nn4-c2ccccn2)c2ccccc2C3=O)c(C)c1` (centres undefined) was tested. Which inhibition did it give?
The inhibition was -8.35%.

With `Cc1cc(C(=O)CSc2nc(N)cc(=O)[nH]2)c(C)n1CCc1ccc(Cl)cc1` as the molecule, how does the inhibition read?
Its inhibition is 69.6% (active).

Which inhibition does the source give for `CC[C@]12c3[nH]c4cc(CCC(=O)N(C)C)ccc4c3CCN1C(=O)[C@@H](CC(=O)NCC13CC4CC(CC(C4)C1)C3)C[C@@H]2C(=O)N1CCN(C(=O)C2CC2)CC1` here?
The inhibition was 1.87%.

Which inhibition does the source give for `COc1ccc(S(=O)(=O)N2CCN(C)CC2)c(C)c1` here?
Its inhibition is -1.79%.

Which inhibition does the source give for `CS(=O)(=O)N1CCCC(C(=O)Nc2ccccc2C(F)(F)F)C1` (centres undefined) here?
Its inhibition is -1.76%.

Which inhibition does the source give for `O=C(COc1ccc(S(=O)(=O)NCc2ccccc2)cc1)N1CCOCC1` here?
Its inhibition is 4.78%.

How did the inhibition turn out when `COc1ccccc1C(=O)Nc1ccnn1C1CCN(C(=O)C(C)(C)C)CC1` was run?
Its inhibition is -0.55%.

Which inhibition does the source give for `COc1ccccc1C(=O)N(Cc1ccc(C)o1)C1CCS(=O)(=O)C1` (centres undefined) here?
The inhibition was 0.97%.

With `Cc1noc(C)c1C(=O)OC(C)C(=O)Nc1ccc2c(c1)OCO2` (centres undefined) as the molecule, how does the inhibition read?
The inhibition was 1.18%.

Which inhibition does the source give for `CC1CCC(NC(=O)C2c3ccccc3C(=O)N2Cc2ccc3c(c2)OCO3)CC1` (centres undefined) here?
Its inhibition is -0.02%.

With `Cc1ccc(Nc2nc(CSc3nnnn3-c3ccccc3)cc(=O)[nH]2)cc1` as the molecule, how does the inhibition read?
Its inhibition is 27.2% (active).

With `CC(C)c1ccc(NC(=S)NNc2ccc(Cl)c(C(=O)O)c2)cc1` as the molecule, how does the inhibition read?
The inhibition was 38.3% (active).

`O=C(OCC1OC(Oc2ccc(O)cc2)C(O)C(O)C1O)c1ccccc1` (centres undefined) was tested. Which inhibition did it give?
The inhibition was 3.51%.

How did the inhibition turn out when `C/C=C(/C)C(=O)O[C@@H]1c2cc3c(c4c2[C@@]2(CO4)C(=O)C(OC)=C(OC)C=C2C[C@@H](C)[C@H]1C)OCO3` was run?
Its inhibition is -0.41%.

Which inhibition does the source give for `S=c1nccc(-c2cc(Cl)sc2Cl)[nH]1` here?
The inhibition was 4.56%.

With `CC(C)(C)NC(=O)NC(=O)COC(=O)CCC1CCCCC1` as the molecule, how does the inhibition read?
Its inhibition is 29.9% (active).

With `O=C(COc1ccc(S(=O)(=O)NCCc2ccccc2)cc1)N1CCCC1` as the molecule, how does the inhibition read?
Its inhibition is 26.8% (active).

For `CCN(CC)S(=O)(=O)c1ccc(N2CCN(C)CC2)c(NC(=O)Nc2ccccc2F)c1`, which inhibition is on record?
Its inhibition is 33.1% (active).

Which inhibition does the source give for `Cc1cc(=O)n2nc(N3CCCC(C(=O)NCc4cccc(Cl)c4)C3)sc2n1` (centres undefined) here?
Its inhibition is 1.7%.

With `Cc1cc2nc3c(=O)n(Cc4ccccc4)c(=O)[nH]c3nc2cc1N` as the molecule, how does the inhibition read?
Its inhibition is 59.1% (active).

With `CCOc1ccc(OCC)c(-c2c(=O)n(OCc3ccc(Cl)cc3)c3ccccc3[n+]2[O-])c1` as the molecule, how does the inhibition read?
Its inhibition is 5.98%.

With `CC(CC(=O)N1CCN(c2ccccc2)CC1)c1ccccc1` (centres undefined) as the molecule, how does the inhibition read?
The inhibition was 0.04%.

`Cc1ccc(NC(=O)CSc2nc(CSc3ccc(C)cc3)cc(=O)[nH]2)cc1` was tested. Which inhibition did it give?
The inhibition was 17.3%.

For `NC(=O)c1sc2nc3c(c(-c4ccccc4)c2c1N)CCC3`, which inhibition is on record?
The inhibition was 25.1% (active).

Which inhibition does the source give for `COc1ccc(-c2nn(-c3ccccc3)cc2/C=C\C(=O)Nc2ccc(C(=O)O)cc2)cc1` here?
The inhibition was -67.2%.

Which inhibition does the source give for `O=C(Nc1cccc(F)c1)c1cc(-c2ccco2)nc2ccccc12` here?
Its inhibition is 16%.

How did the inhibition turn out when `COc1ccc(NC(C)=O)cc1NC(=O)CN1CCN(C2c3ccccc3-c3ccccc32)CC1` was run?
Its inhibition is 7.04%.

With `Cc1ccc(-n2c(C)cc(/C=N/Nc3ccc([N+](=O)[O-])cn3)c2C)c(C)c1` as the molecule, how does the inhibition read?
Its inhibition is 8.84%.

Which inhibition does the source give for `C=C1c2cccc(OC)c2O[C@H](C(=O)OCC)[C@@H]1CCCCCC` here?
The inhibition was 9.96%.

`Cc1cccc(C)c1NC(=O)CCS(=O)(=O)c1cccc2nsnc12` was tested. Which inhibition did it give?
Its inhibition is -6.43%.

For `CCN(C(=O)COC(=O)c1cc(NS(=O)(=O)c2ccc(Cl)c([N+](=O)[O-])c2)ccc1O)C1CCCCC1`, which inhibition is on record?
Its inhibition is -1.02%.

Which inhibition does the source give for `CCn1c(N)c(Br)c(=O)[nH]c1=O` here?
Its inhibition is 0.06%.

For `Cc1cnc(C)c(N2CCN(C(=O)C3CCC(=O)N(CCc4cccc(F)c4)C3)CC2)n1` (centres undefined), which inhibition is on record?
The inhibition was 4.96%.

For `Cc1cc(C)cc(N(CC(=O)NC2CCCC2)C(=O)CCC(=O)Nc2nccs2)c1`, which inhibition is on record?
Its inhibition is 1.33%.

For `O=C1CCC([N+](=O)[O-])C(c2ccccc2Br)N1` (centres undefined), which inhibition is on record?
Its inhibition is 2.25%.

For `Fc1ccccc1/C=C1\CCCC2=C1Nc1ncnn1C2c1ccccc1F` (centres undefined), which inhibition is on record?
The inhibition was 14%.

For `CN(CC(=O)NC1CCCCC1)S(=O)(=O)c1cccc2cccnc12`, which inhibition is on record?
The inhibition was 14.6%.

For `CCN(CCCNC(=O)CCn1c(=O)[nH]c2ccsc2c1=O)c1ccccc1`, which inhibition is on record?
The inhibition was 4.5%.

With `CC(C)(C)NC(=O)NC(=O)COC(=O)C1(C)CC1(Cl)Cl` (centres undefined) as the molecule, how does the inhibition read?
Its inhibition is 4.74%.

How did the inhibition turn out when `CN(C)C(=O)c1nc2ccc(Cl)cn2c1CNCc1cccc(OC(F)(F)F)c1` was run?
Its inhibition is 27.7% (active).

With `COc1cc(NC(=O)CCS(=O)(=O)c2ccc3c(c2)oc(=O)n3C)cc(OC)c1` as the molecule, how does the inhibition read?
Its inhibition is 3.91%.

Which inhibition does the source give for `COc1ccc(CN2C3CCCC2CC(NC(=O)c2cccc(F)c2)C3)cc1` (centres undefined) here?
Its inhibition is 0.56%.

How did the inhibition turn out when `COc1ccccc1-n1c(-c2cc(-c3ccco3)[nH]n2)n[nH]c1=S` was run?
The inhibition was 28.5% (active).
